This is an account of results in PubChem BioAssay (NCI).

Compounds without any hit were thinned out: in the full panel of roughly 83,000, 20% have a hit.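 Values shown are percent growth following 48 h exposure of cells in 96-well plates to a single concentration of compound; below 10 was considered active.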 Unmarked numbers belong to inactive results. Active and inactive are the calls of the source.

This assay relates to NCI/ADR-RES ovarian. Nature of the assay: NCI-60 one-dose screen, 48 h (100 = growth as untreated, 0 = no growth, -100 = all killed). The following applies: 10 µM unless noted. How it is done: Growth inhibition of the NCI/ADR-RES human […] tumor cell line is measured as a screen for anti-cancer activity. Cells are grown in 96 well plates and exposed to the test compound for 48 hours. Compounds are tested at a single concentration, which is 10^-5 M for most compounds. The reported endpoint is percent growth (GI% or GIPRCNT), where numbers from 0 - 100% represent growth inhibition, and numbers from -100% - 0 represent cell death. For example, a value of 40 represents 60% growth inhibition. A value of 0 means no net growth occurred over the course of the experiment. A value of -40 indicates 40% of cells at the beginning of the experiment died by the end of the experiment. A value of -100 means all cells are dead at the end of the experiment.
NCI-60 Human Tumor Cell Lines Screen was performed using the standard one-dose NCI protocol, which is described in more detail at https://dtp.cancer.gov/discovery_development/nci-60/default.htm.
Compounds with GIPRCNT values below 10 were considered active. Activity score was based on GIPRCNT using the following formula: […]
Score is 0 for GIPRCNT values of 100 or above, 50 for GIPRCNT values of 0, and 100 for GIPRCNT values of -100.
As for `Cc1c(O)cc(-c2cnc(N/N=C/c3ccccc3)s2)c(O)c1C`, the growth was 93.6%.

`CC(C)(C)c1ccc(C(=O)N/N=C/c2ccc(O)cc2O)cc1`: the growth was 5.92% (active).

As for `COc1ccc2c(c1)CC[C@@H]1[C@@H]2CC[C@]2(C)c3c(cc(C#N)c4c3sc3ccccc34)C[C@@H]12`, the growth was 101%.

In the case of `Fc1cccc(CNc2c3ccccc3nc3ccccc23)c1`, the growth is 30.1%.

Turning to `Cc1cc(C)c2c(c1)N(C)c1ncnc(-n3c(C)nc4cc(C)ccc43)c1CC2C` (stereo not given), the growth was 7.15% (active).

Consider `COCCOC(C)C(/C=N/NC(N)=S)=N/NC(N)=S` (stereo not given), for which the growth was 52.7%.

For `Cc1ccc2c(c1)=C/C(=C\c1cc(-c3ccccc3)[nH]c1O)C(=O)N=2`, the growth was 43.7%.

For `CC(=O)c1ccc(-n2cc(CN3CCN(c4cc5c(cc4F)c(=O)c(C(=O)O)cn5C4CC4)CC3)nn2)cc1`, the growth is 87.9%.

Take `O=C(C1=Cc2cc3ccccc3n2Cc2cnnn21)c1ccc(F)cc1`: the growth is 101%.

As for `Cc1cc(C(=O)CCCC(=O)c2cc(C)c(O)c(C)c2)cc(C)c1O`, the growth is 98%.

Regarding `CNC(=O)c1cc(Oc2ccc3c(c2)sc2nc(-c4cc(C(F)(F)F)cc(C(F)(F)F)c4)cn23)ccn1`, the growth is 68.3%.

As for `CCCCCc1ccc(S(=O)(=O)Nc2ccc3nc(N)oc3c2)cc1`, the growth is 53%.

As to `COc1ccc(C=Nc2c(C(=O)Nc3cccc(Cl)c3C)sc3nc(C)c(C(=O)/C=C/c4ccc(OC)cc4)cc23)cc1`, the growth was 10.9%.

As for `C#CCOc1ccc2nc(CCl)c(Cl)c(Nc3cccc(C(F)(F)F)c3)c2c1`, the growth was 97.1%.

In the case of `O=S(=O)(Nc1ccc2ccccc2c1)c1ccc(-c2cnc(C3CC3)o2)cc1`, the growth was 9.69% (active).

With `COC(=O)[C@@]12CC=C(C)[C@]3(C[C@H](c4ccoc4)OC3=O)[C@H]1C=C[C@@H](O)[C@@]2(O)C(=O)OC`, the growth is 102%.

`CC(=O)c1sc(-c2ccc(F)cc2)cc1O`: the growth is 106%.

On to `CC(C)c1ccc2c(c1)CC[C@H]1[C@](C)(C(=O)OCC#CCN3CCCC3)CCC[C@]21C`, for which the growth was 82.2%.

For the compound `CC1=C2[C@@H](CC1)[C@]1(C)O[C@@](C3CCNCC3)(C[C@H]1OC(=O)CO)[C@H]2OC(=O)/C=C/c1ccccc1`, the growth is 90.3%.

For `Nc1c(Br)cc2c(c1Br)Cc1cc([N+](=O)[O-])ccc1-2`, the growth was 104%.

Take `CC[C@H](Nc1nc(N)nc(C)c1C#N)c1nc2cccc(CN(C)c3ncc(C(=O)NO)cn3)c2c(=O)n1-c1ccccc1`: the growth is 73.3%.

On to `COc1ccc2[nH]cc(-c3nonc3-c3c[nH]c4ccc(Br)cc34)c2c1`, for which the growth is 39.9%.

`COc1cc(Cc2cc(-c3ccccc3)nn(Cc3ccccc3)c2=O)cc(OC)c1OC`: the growth was 30.5%.

For the compound `Oc1c(I)cc(I)cc1CN(Cc1ccccn1)Cc1ccccn1`, the growth was 0.252% (active).

As for `COc1ccc(C2[C@@H](c3ccccc3)C(=O)N2c2cc(OC)c(OC)c(OC)c2)cc1F` (stereo not given in full), the growth was 11.9%.

For `CNCC[C@H](Oc1cccc2ccccc12)c1cccs1`, the growth was 83.4%.

For the compound `CN1C(=O)/C(=C/c2ccc(C(=O)Nc3ncc(Cc4cc(Cl)ccc4Cl)s3)cc2)SC1=S`, the growth is 70.2%.

In the case of `CCCn1c(=S)sc2c(NNC(C)=O)nc(C)nc21`, the growth is 101%.

Consider `COc1ccc(-c2nc(SCC(=O)Nc3nc4ccc(C)cc4s3)[nH]c(=O)c2C#N)cc1OC`, for which the growth was 98.3%.

In the case of `C/C(Cc1ccc(Cl)cc1)=C(\c1ccc(OCCN2CCCCCC2)cc1)c1ccc(OC(=O)c2ccccc2)cc1`, the growth was 47%.

In the case of `O=C1NC(=O)C(c2coc3cc(Br)ccc23)=C1c1c[nH]c2ccccc12`, the growth was 34%.

With `CCn1cc(C(=O)O)c(=O)c2cc(F)c(N3CCN(CC(=O)Nc4ccccc4)C(C)C3)c(F)c21` (stereo not given), the growth is 96.7%.

Consider `COc1cc(C=C2C(=O)NC(=S)NC2=O)cc(CN2CCCC2)c1O`, for which the growth was 108%.

As for `O=CCCCOCc1ccccc1`, the growth was 97.4%.

Regarding `C=C(C)[C@@H]1CC[C@]2(C(=O)N3CCNCC3)CC[C@]3(C)[C@H](CC[C@@H]4[C@@](C)(CCC(=O)N5CCNCC5)[C@H](C(=C)C)CC[C@]43C)[C@@H]12`, the growth was 95.6%.

Turning to `CCN(CCNc1ccc(C)c2sc3cc(Cl)ccc3c(=O)c12)CC(C)(C)O`, the growth is 74.6%.

As to `CCOC(=O)/C=C1\S/C(=N\Nc2cc(=O)[nH]c3ccc(Br)cc23)N(c2ccccc2)C1=O`, the growth is 97.1%.

Take `CCOc1ncc([N+](=O)[O-])c(OCC)n1`: the growth was 99.5%.

In the case of `N#CC1=C(N)Oc2c(sc3c(F)cccc23)C1c1ccc([N+](=O)[O-])cc1` (stereo not given), the growth was -14.2% (active).

On to `CCN(CC)CCCC(Cc1ccccc1)Nc1c2ccc(Cl)cc2nc2ccc(OC)cc12` (stereo not given), for which the growth was 45%.
